Measurements from PubChem BioAssay AID1159580 (chemical genetic matrix, 2015).
Screen size: about 5,500 compounds; about 2,000 (36%) were called active. Roughly 18% stayed inconclusive and do not appear here. Rule as the data show it: active = normalized growth mostly below about 0.91 (no sharp cut-off); inconclusive = no clear call, values can overlap the other calls; inactive = mostly above about 0.92. Some of the results follow.

Test: chemical genetic growth profiling, strain panel (AID 1159580);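 also: tested at 20 µM; growth read once vehicle control cultures reached saturation at 30 °C; 1 = growth at the plate median or of vehicle wells; lower values mean less growth of the strain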
Details: S. cerevisiae deletion strains, growth OD

Measured: normalized growth

CN1CCN(C(=O)OC2c3nccnc3C(=O)N2c2ccc(Cl)cn2)CC1 (centres undefined)
inactive: locus YAL021C, strain ccr4, stronger effect = lower value 1 | locus YAL026C, strain drs2, stronger effect = lower value 0.993 | locus YAL030W, strain snc1, stronger effect = lower value 0.997 | locus YBL061C, strain skt5, stronger effect = lower value 0.99 | locus YBR009C, strain hhf1, stronger effect = lower value 1.01 | locus YBR023C, strain chs3, stronger effect = lower value 0.991 | locus YBR171W, strain sec66, stronger effect = lower value 0.997 | locus YBR231C, strain swc5, stronger effect = lower value 0.979 | locus YBR279W, strain paf1, stronger effect = lower value 1.01 | locus YCL011C, strain gbp2, stronger effect = lower value 1 | locus YCL016C, strain dcc1, stronger effect = lower value 0.994 | locus YCL069W, strain vba3, stronger effect = lower value 1 | locus YCR088W, strain abp1, stronger effect = lower value 0.996 | locus YDL005C, strain med2, stronger effect = lower value 0.99 | locus YDL040C, strain nat1, stronger effect = lower value 0.981 | locus YDR001C, strain nth1, stronger effect = lower value 0.992 | locus YDR069C, strain doa4, stronger effect = lower value 0.991 | locus YDR137W, strain rgp1, stronger effect = lower value 0.998 | locus YDR159W, strain sac3, stronger effect = lower value 1.01 | locus YDR195W, strain ref2 0.959 | locus YDR297W, strain sur2, stronger effect = lower value 0.979 | locus YDR334W, strain swr1, stronger effect = lower value 0.983 | locus YDR335W, strain msn5, stronger effect = lower value 1 | locus YDR392W, strain spt3, stronger effect = lower value 1.02 | locus YEL003W, strain gim4, stronger effect = lower value 1 | locus YEL037C, strain rad23, stronger effect = lower value 0.994 | locus YEL061C, strain CIN8 (second series), stronger effect = lower value 0.993 | locus YER015W, strain faa2, stronger effect = lower value 0.99 | locus YER016W, strain bim1, stronger effect = lower value 1.01 | locus YER111C, strain swi4, stronger effect = lower value 1 | locus YER155C, strain BEM2 (second series), stronger effect = lower value 0.999 | locus YFR010W, strain ubp6, stronger effect = lower value 0.987 | locus YGL167C, strain pmr1, stronger effect = lower value 0.986 | locus YGL173C, strain kem1, stronger effect = lower value 0.976 | locus YGL227W, strain vid30, stronger effect = lower value 0.976 | locus YGL240W, strain doc1, stronger effect = lower value 1 | locus YGL253W, strain hxk2, stronger effect = lower value 0.994 | locus YHR013C, strain ard1, stronger effect = lower value 0.98 | locus YHR027C, strain rpn1, stronger effect = lower value 1 | locus YHR030C, strain SLT2, stronger effect = lower value 1.02 | locus YHR079C, strain IRE1, stronger effect = lower value 1.01 | locus YHR142W, strain chs7, stronger effect = lower value 1.01 | locus YJL092W, strain hpr5, stronger effect = lower value 0.984 | locus YJL095W, strain BCK1 (second series), stronger effect = lower value 0.97 | locus YJL095W, strain BCK1, stronger effect = lower value 1.01 | locus YJL115W, strain asf1, stronger effect = lower value 0.995 | locus YJL129C, strain trk1, stronger effect = lower value 0.956 | locus YJL154C, strain vps35, stronger effect = lower value 0.993 | locus YJL164C, strain tpk1, stronger effect = lower value 1.01 | locus YJL166W, strain qcr8, stronger effect = lower value 0.998 | locus YJL187C, strain SWE1, stronger effect = lower value 0.994 | locus YJR066W, strain TOR1, stronger effect = lower value 0.935 | locus YKL160W, strain elf1, stronger effect = lower value 0.984 | locus YKR026C, strain gcn3, stronger effect = lower value 0.988 | locus YKR091W, strain srl3, stronger effect = lower value 0.995 | locus YLL001W, strain dnm1, stronger effect = lower value 0.971 | locus YLL026W, stronger effect = lower value 1 | locus YLL041C, strain sdh2, stronger effect = lower value 1.01 | locus YLR027C, strain aat2, stronger effect = lower value 1 | locus YLR113W, strain HOG1, stronger effect = lower value 1 | locus YLR221C, strain rsa3, stronger effect = lower value 0.987 | locus YLR258W, strain gsy2, stronger effect = lower value 1.01 | locus YLR262C, strain YPT6 (second series), stronger effect = lower value 1 | locus YLR320W, strain mms22, stronger effect = lower value 1.01 | locus YLR342W, strain FKS1, stronger effect = lower value 0.995 | locus YLR357W, strain rsc2, stronger effect = lower value 0.978 | locus YLR370C, strain arc18, stronger effect = lower value 0.998 | locus YLR384C, strain iki3, stronger effect = lower value 0.994 | locus YML120C, strain ndi1, stronger effect = lower value 0.985 | locus YMR058W, strain fet3, stronger effect = lower value 1 | locus YMR125W, strain sto1, stronger effect = lower value 0.946 | locus YMR129W, stronger effect = lower value 1 | locus YMR205C, strain PFK2, stronger effect = lower value 0.99 | locus YMR231W, strain pep5, stronger effect = lower value 0.99 | locus YNL071W, strain lat1, stronger effect = lower value 1 | locus YNL183C, strain NPR1, stronger effect = lower value 0.957 | locus YNL209W, strain ssb2, stronger effect = lower value 1.01 | locus YNL248C, strain rpa49, stronger effect = lower value 0.989 | locus YNL322C, strain KRE1 (second series), stronger effect = lower value 0.976 | locus YNR049C, strain mso1, stronger effect = lower value 1 | locus YOR001W, strain rrp6, stronger effect = lower value 0.973 | locus YOR070C, strain gyp1, stronger effect = lower value 0.998 | locus YOR080W, strain dia2, stronger effect = lower value 0.987 | locus YOR083W, strain WHI5, stronger effect = lower value 0.983 | locus YOR106W, strain vam3, stronger effect = lower value 0.98 | locus YOR231W, strain MKK1, stronger effect = lower value 1.01 | locus YOR265W, strain rbl2, stronger effect = lower value 0.993 | locus YOR270C, strain vph1, stronger effect = lower value 0.967 | locus YOR290C, strain snf2, stronger effect = lower value 1.01 | locus YPL051W, strain arl3, stronger effect = lower value 0.988 | locus YPL078C, strain atp4, stronger effect = lower value 0.979 | locus YPL106C, strain sse1, stronger effect = lower value 1.05 | locus YPL240C, strain hsp82, stronger effect = lower value 1 | locus YPL256C, strain CLN2, stronger effect = lower value 1.01
